According to ChEMBL document CHEMBL4513216, “Probing the Open Global Health Chemical Diversity Library for Multistage-Active Starting Points for Next-Generation Antimalarials” (ACS Infect Dis, 2020):
In all, about 69,000 compounds went through this assay and about 8,600 (12%) showed an effect of 50% or more. The full list was thinned out, with strong results kept by preference.

test system: Plasmodium berghei; assay: Screen against P. berghei liver stage (PbLuc), transformed with Luciferase, at 10uM; type: functional, HepG2; conditions: tested at 10 uM

Structure (SMILES) | INHIBITION
CCCC(=O)NC1CCCN(Cc2cccs2)C1 (stereo unspecified) | 7.24%
Cc1ccsc1C(=O)N1CC[C@@H](N(C)C)[C@@H]1Cc1cnn(C)c1 | 36.9%
Cc1cccc(C(=O)NCCCN2CCc3ccccc3C2)c1C | 21.5%
CC(=O)N1CCOC(c2c(C(=O)O)sc3ccccc23)C1 (stereo unspecified) | -9.51%
COc1c(C(=O)N2CCOCC2)cnc2c1c(C)nn2C | 2.59%
CN(CCSc1nncn1C(C)(C)C)c1ccccc1 | -9.8%
Cc1ccccc1C(Nc1ncnc2c1CCNC2)c1ccccc1 (stereo unspecified) | 36.8%
Cc1cnc(N2CC3(CCN(Cc4cccnc4)C3)C2)nc1 | 27.2%
CCn1ccnc1C1CCN(Cc2cccc(Cl)c2)CC1 | 60.1%
CCn1c(=O)n(CC)c2cc(S(N)(=O)=O)ccc21 | 29.1%
COc1ccc(CN2C[C@@H](N(C)Cc3ccco3)[C@H]3OCCC[C@H]32)cc1 | 31.8%
Cc1cc(CN2CCN(C(=O)NCc3cccs3)CC2)on1 | 14.1%
CNc1ncc(CN2CCC(CCc3ccccc3)CC2)cn1 | 67.5%
CC(C)c1nn(C)c(N(C)C)c1CNCCC(=O)N(C)C | 3.19%
O=C(C[C@@H]1COC[C@H]2CN(C3CCC3)C[C@@H]12)NCc1cccnc1 | 27.5%
c1ccc(N2CCCC3(CCN(Cc4cccs4)C3)C2)nc1 (stereo unspecified) | 44.9%
CCN1CCCC12CCN(C(=O)c1nccn1C)CC2 | -26.5%
CSCC(=O)N1CCc2c(cnc(C)c2-c2noc(-c3ccco3)n2)C1 | 33%
CC(CC(=O)NCCNS(C)(=O)=O)C1CCCCC1 (stereo unspecified) | 44.5%
CN(C)CC(=O)N1CCC2(CCN(Cc3cccc(F)c3)CC2)C1 | 9.97%
O=C(c1cnccn1)N1CCc2onc(Cn3cccn3)c2C1 | 9.63%
Cc1nnc(C(C)N2CCc3[nH]c4ccccc4c3C2)o1 (stereo unspecified) | 32%

Structure (SMILES) | INHIBITION
CC(OCC1CC1)C(=O)NCCC(=O)Nc1ccccn1 (stereo unspecified) | 1.74%
CCC1c2ccsc2CCN1C(=O)NCCc1ccccn1 (stereo unspecified) | 0%
O=C(Cc1ccc(-n2cnnn2)cc1)Nc1cnn(CC(F)F)c1 | 42.6%
CN1C(=O)C2(CCN(c3ncccc3C(=O)O)CC2)c2ccccc21 | -20.6%
CNc1cc(C)nc(NC2CCCN(C3Cc4ccccc4C3)C2)n1 (stereo unspecified) | 79.4%
CC(C)c1nn(C)cc1CNC1CCOc2ccccc21 (stereo unspecified) | 31.8%
Cc1nn(C)c(Cl)c1C1CCCN1CC(=O)Nc1cccnc1 (stereo unspecified) | 21.6%
CN(Cc1nnc(C2CC2)o1)C1CCCN(c2cccnn2)C1 (stereo unspecified) | -9.76%
COc1c(CNCc2ccc(C(=O)N(C)C(C)C)cc2)c(C)nn1C | 88.5%
CCn1nc(C)c2ncnc(NCCN3CCOCC3)c21 | 21.7%
CC(=O)N1CCCC(C(=O)N2CCN(Cc3cc(C)on3)CC2)C1 (stereo unspecified) | 71.2%
CCn1ccnc1CN1CCN(c2ncnc3ccccc23)CC1 | -66.4%
CCn1c(=NC(=O)CSCC(=O)Nc2nccs2)sc2ccccc21 | 88.1%
O=C(CCc1nccs1)N1CCN(c2ccc(Cl)cn2)CC1 | 35.3%
COc1ccc(CNC(=O)Nc2cccnc2N2CCCC2)cc1OC | 31.2%
Cc1nccn1CCC(=O)N1CCC2(CCC(=O)N(CC3CC3)C2)CC1 | 42.5%
COCC(=O)N1CCC2(CCN(Cc3ccc(C)cc3)CC2)CC1 | 10.5%
Cc1cc(C2CCCN(CCCS(C)(=O)=O)C2)n[nH]1 (stereo unspecified) | 11.9%
O=C(Cc1ccccn1)N1CCN2C[C@H](Oc3cncnc3)C[C@H]2C1 | 67.2%
CC(C)NC(=O)Nc1ccc(CS(=O)(=O)C(C)(C)C)cc1 | -8.69%
Cc1ccnc(C(NC(=O)c2sc(C)nc2C)C2CC2)n1 (stereo unspecified) | 63.5%
Cn1ccnc1N1CCN(C(=O)Cc2ccc(F)cc2)CC1 | 0%

Structure (SMILES) | INHIBITION
COc1c(C2CCCN2C(=O)c2csc(C3CC3)n2)c(C)nn1C (stereo unspecified) | -21.5%
CCc1nnc(CNC(=O)CCC2CCCN(C)C2)s1 (stereo unspecified) | -57.5%
Cc1nn(C)c(Cl)c1C1CCCN1Cc1nc(C2CC2)no1 (stereo unspecified) | 37.4%
Cc1csc([C@H]2C[C@@H]3CCN(Cc4cc(C)on4)C[C@H]3O2)n1 | 64.7%
Cc1ccc(N2CCOC(C)(C(=O)N(C)C)C2)nn1 (stereo unspecified) | 18.3%
CC(C)C(=O)N1CCC2(CC1)COCCN2Cc1ccc(F)cc1 | 63.7%
COCC(=O)N1CCN(C(C)c2ncc(-c3ccccc3)o2)CC1 (stereo unspecified) | 40.2%
Cc1ccc(CCC(=O)N2CCOCC2c2ncon2)c(C)c1 (stereo unspecified) | -56.7%
CC1(c2[nH]ncc2C(N)=O)CCN(S(=O)(=O)c2ccccc2)CC1 | 11.1%
CN(C)CCN1CCCC12CCCN(Cc1ccoc1)C2 (stereo unspecified) | 21.6%
CCN1C(=O)CC(c2ccccc2)C12CCN(CC1CCOCC1)CC2 (stereo unspecified) | 43.2%
Cc1cccc(CN2C[C@@H]3CC[C@H]2CN(Cc2[nH]cnc2C)C3)n1 | 58.5%
CCOCC(O)CN1CCN(C(=O)Cc2ccccc2Cl)CC1 (stereo unspecified) | 25.6%
CCc1n[nH]c(C2CN(C(=O)CCCn3cccn3)CCO2)n1 (stereo unspecified) | 56.1%
CN(C)c1cc(C(=O)N2CCCN(c3cccnn3)CC2)ccn1 | 38.7%
CS(=O)(=O)c1snnc1C1CCN(Cc2ccncc2)CC1 | 67.7%
CCn1c(C2CCN(C(=O)c3cc(CC(C)C)on3)CC2)nn(C)c1=O | 21.8%
COCCO[C@H]1CCN(Cc2ccsc2)[C@H]1Cc1cccnc1 | -67.6%
CC(c1nccs1)n1cc(-c2cc(CN3CCCCC3)cs2)nn1 (stereo unspecified) | 21.5%
O=C(C1CCCCC1)N1C[C@@H]2CCN(c3cnccn3)C[C@@H]2C1 | -15.9%
Cc1cnn(CCNCc2ccccc2OCc2ccncc2)c1 | -15.5%
COc1ccc(C[C@H]2CN(C(=O)C3CC3)CC[C@H]2OC)cc1 | 11.2%

Structure (SMILES) | INHIBITION
CCc1ccc(C(=O)NC2CCCN(c3ccn(C)n3)C2=O)o1 (stereo unspecified) | 20.3%
CC(=O)N1CCN(C(=O)NCc2cccnc2OC(C)C)CC1 | 48.2%
COCCOc1ccc(NC(=O)C2CC(=O)N(C(C)C)C2)cn1 (stereo unspecified) | -21.8%
CCc1cccc(OC2CN(C(=O)[C@@H](N)[C@@H](C)O)C2)c1 | 62.4%
CSc1ccc(C)c(C(=O)N2CCCC(n3cncn3)C2)c1 (stereo unspecified) | -10.1%
CNc1ccc(CC2CCCN(C(=O)c3cnccn3)C2)nn1 (stereo unspecified) | 32.3%
CCN(CC1CCCO1)C(=O)Nc1cc(C)ccc1S(C)(=O)=O (stereo unspecified) | -12.2%
Cc1cc(CSCc2csc(CS(C)(=O)=O)n2)no1 | 19.4%
CC(=O)N1CCN(Cc2ccco2)CC2(CC(=O)N(C)C2)C1 (stereo unspecified) | 19.8%
O=C1CCN(C(=O)NCc2cccc(Oc3ccccc3)c2)CCN1 | 3.63%
CS(=O)(=O)N1CCOCC2(CCN(Cc3ccoc3)CC2)C1 | 35.5%
CCn1ccnc1CN1CCN(c2nc(C)cc(OC)n2)CC1 | 78.3%
CCc1ccc(C2CC(=O)Nc3cc(OC)c(NS(C)(=O)=O)cc32)o1 (stereo unspecified) | 61.5%
Cc1cc(CN2CC[C@H]3C(=O)N(c4ccccc4)CCO[C@H]3C2)no1 | -33.5%
CN(Cc1ccco1)C(=O)CN1CCCCC1Cn1cncn1 (stereo unspecified) | 7.67%
O=C(NCc1ccc(Cl)cc1)N1CCN(CC(O)C2CC2)CC1 (stereo unspecified) | 25.9%
Cc1cnc(C(=O)N2CC[C@H]3[C@@H]2CCC(=O)N3c2cccnc2)cn1 | 40.4%
CC(O)CN1CCN(C(=O)c2cc3ccccc3[nH]c2=O)CC1 (stereo unspecified) | 16.6%
Cn1c(CN2CCOC(CNc3cccnn3)C2)nnc1C1CC1 (stereo unspecified) | -16%
COCc1cnc2n1CCN(C(=O)c1ocnc1C)C2C (stereo unspecified) | 20.5%
COc1ccccc1CCN[C@@H]1c2ccccc2C2(CCNCC2)[C@H]1O | 88%
CCN1CCN(C(=O)c2cccc(CN3CCOCC3)c2)CC1 | -14.8%

Structure (SMILES) | INHIBITION
CC(C(=O)N1CCn2cncc2C1)N1CCCC1 (stereo unspecified) | 47.9%
Cc1ccc(N2CCN(C(=O)C3CN(C)C(=O)N3)CC2=O)cc1 (stereo unspecified) | 17.8%
CC(C)(C)C(=O)NCCC(=O)NCCc1ccn(-c2ccccc2)n1 | 23.4%
CC(C)Cc1ncc2c(n1)CN(c1cc(NCCO)nc(N)n1)C2 | 27.7%
Cc1ccc(O[C@@H]2C[C@H]3CN(C(=O)c4cnccn4)CCN3C2)cc1 | -28.8%
N#Cc1c(F)cccc1Nc1cnn(CC(=O)N2CCOCC2)c1 | 19.2%
FC(F)(F)c1ccc(CNC[C@H]2COCc3nc4cccnc4n32)cc1 | 39.3%
Cc1ccc(C(=O)N(C)CC(=O)Nc2cccc(C)n2)cn1 | 16.8%
CCC1(CC)Cc2ccccc2-c2nc(NCCO)[nH]c(=O)c21 | 64%
CCc1nc(CN2CCCN(C(=O)COCC3CC3)CC2)cs1 | 54.3%
Cc1noc(C)c1C1CCCN1C(=O)CN1CC2(CCNCC2)OC1=O (stereo unspecified) | 36.8%
CN(Cc1ccco1)C1COC2(CCN(Cc3nccs3)CC2)C1 (stereo unspecified) | 28.3%
N#Cc1cc(Cn2cnc(C3CCC3)cc2=O)ccc1F | 74.3%
COCC1CN(Cc2ccc(C)o2)Cc2cn(C)nc21 (stereo unspecified) | 29.7%
Cc1cc(C(=O)N2CCCC(C)C2)ccc1NCc1nc(C(C)C)no1 (stereo unspecified) | 18.2%
O=C(CCN1CCCCO1)NC1CCCN(CC2CCCCC2)C1 (stereo unspecified) | 11.2%
CCc1nc(C2CCCN2C(=O)Cc2cccs2)no1 (stereo unspecified) | 5.9%
Cc1cc(C2CCCN2Cc2ccc(S(=O)(=O)N3CCCC3)o2)on1 (stereo unspecified) | 19.2%
